“And” between values parts separate entries of the source, which are not always exact repeats. Identical values can stand only once. Results filed as inconclusive are left out. The source made the active and inactive calls. Unless noted, calls follow the shape of the dose curve; as a rule, active = well fitted curve in the direction sought with a large enough effect; inconclusive = small, poorly fitted or top-dose-only effect, or another doubt; inactive = no such curve, though single readings can be large; an effect the other way counts as inactive or inconclusive.

A short description of assay [1]: Counterscreen for APE1 Inhibitors: Fluorescent Dye Displacement Validation Assay (AID 1707). In outline: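 Thiazole Orange (250 nM) bound to 50 nM TAMRA-labelled dsDNA with tetrahydrofuran abasic site; displacement by DNA-binding compounds lowers fluorescence. Buffer 50 mM Tris-HCl pH 7.5, 50 mM NaCl, 2 mM MgCl2, 0.01% Tween-20; endpoint read at 480/540 nm.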
(In general: A counterscreen serves to expose hits that act by an unwanted route or on another target.)

In assay [2] the target is Endonuclease 4 (Escherichia coli (strain K12)) (UniProt P0A6C1). In words: Counterscreen for APE1 Inhibitors: qHTS Validation Assay for Inhibitors of Endonuclease IV (AID 1708). In outline: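 qHTS concentration-response format; LOPAC1280 tested under APE1-screen conditions. 2 nM enzyme, 15 min compound preincubation at RT, then 50 nM TAMRA/BHQ-2 abasic substrate; kinetic fluorescence read, three reads at 60 s intervals.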

The nature of assay [3]: qHTS for differential inhibitors of proliferation of Plasmodium falciparum line 7G8 (AID 1815;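 also: potency is read from the fitted curve at half-maximal effect; parasite growth measured after three days of incubation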). (In general: In qHTS, concentration-response curves come from the screen itself.)
Assay [4] is described as follows: qHTS for differential inhibitors of proliferation of Plasmodium falciparum line GB4 (AID 1816).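 Also: potency is read from the fitted curve at half-maximal effect; parasite growth measured after 72 h incubation.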 The settings on record: Potency: Plasmodium falciparum GB4 proliferation inhibition.
The nature of assay [5]: qHTS for differential inhibitors of proliferation of Plasmodium falciparum line 3D7 (AID 1876). Also: potency is read from the fitted curve at half-maximal effect.
The nature of assay [6]: qHTS for differential inhibitors of proliferation of Plasmodium falciparum line D10 (AID 1877).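 Also: potency is read from the fitted curve at half-maximal effect; parasites grown with compound for 72 h before DNA staining.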
Assay [7] can be described thus: qHTS for differential inhibitors of proliferation of Plasmodium falciparum line Dd2 (AID 1882). Also: potency is read from the fitted curve at half-maximal effect; nearly all actives have a fitted effect of over 65% in size. The settings on record: Potency: Plasmodium falciparum Dd2 proliferation inhibition. In outline: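 Dd2-infected erythrocytes (0.3% parasitemia, 2.5% hematocrit final) incubated with compound 72 h at 37 C, 5% CO2; lysed with saponin/Triton buffer containing SYBR Green I, incubated overnight in the dark, then read by fluorescence (485/535 nm). Normalized to 0.29 uM artemisinin and DMSO.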

Assay [8] can be described thus: qHTS for differential inhibitors of proliferation of Plasmodium falciparum line W2 (AID 1883).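 Also: potency is read from the fitted curve at half-maximal effect; parasites grown with compound for 72 h before lysis and staining.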 The settings on record: Potency: Plasmodium falciparum W2 proliferation inhibition.
In assay [9] the target is ATP-dependent DNA helicase Q1 (Homo sapiens) (UniProt P46063). In words: qHTS Validation Assay for Inhibitors of RecQ-Like Dna Helicase 1 (RECQ1) (AID 2353). Put shortly: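 50 nM RECQ1T1 preincubated 15 min with compound in Tris pH 8.0 buffer with MgCl2, DTT, Tween-20 and 2.5 ug/ml poly(dI-dC); started with 200 nM TAMRA/BHQ-2 forked duplex and 2 mM ATP. Unwinding read as fluorescence (525/598 nm), two reads 2 h apart.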

A short description of assay [10]: Cytometric Cell-Based qHTS for Inhibitors of the mTORC1 Signaling Pathway in MEF (Tsc2-/-, p53-/-) Cells (AID 2660).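 Also: percent of cells above a phospho-rpS6 to PI ratio cutoff in each well.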 In outline: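 Tsc2-/-, p53-/- MEFs (empty vector) exposed to compound 24 h at 37 C, fixed, stained with Alexa-488 anti-phospho-rpS6 Ser235/236 and propidium iodide. Acumen laser scanning; phospho-S6/PI ratio thresholded against 7.5 nM rapamycin, reported as % positive cells.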

Assay [11] in a line: High Content Imaging Cell-Based qHTS for Inhibitors of the mTORC1 Signaling Pathway in MEF (Tsc2-/-, p53-/-) Cells (AID 2666).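 Also: percent of cells scored positive for phospho-rpS6 Ser235/236 immunostaining by imaging.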 The settings on record: at 38.3 µM (top of the series). Put shortly:
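Cells were plated, dosed with compound after 24 hrs, and incubated another 24 hrs at 37 degree Celsius. Fixed cells were immunostained for phospho-rpS6 Ser235/236 and counterstained, and the normalized signal was scored as % active cells against rapamycin and DMSO controls.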

The nature of assay [12]: High Content Imaging Cell-Based qHTS for Inhibitors of the mTORC1 Signaling Pathway in MEF Cells (AID 2667).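 Also: Tsc2-/- p53-/- MEFs stably re-expressing wild-type Tsc2 exposed 24 h.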 Put shortly:
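Immunofluorescence for rpS6 phosphorylation in MEFs of Tsc2-/-, p53-/- background rescued with WT Tsc2. Compound exposure lasted 24 hrs. Inhibition was scored against rapamycin-treated control wells.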

Assay [13] in a line: Cytometry Cell-Based qHTS for Inhibitors of the mTORC1 Signaling Pathway in MEF cells (AID 2668).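 Also: Tsc2-/- p53-/- mouse embryonic fibroblasts stably re-expressing wild-type Tsc2; percent cells positive for phospho-rpS6 Ser235/236 relative to propidium iodide stain.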 Put shortly:
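Read-out: phospho-rpS6 Ser235/236 immunofluorescence normalized to propidium iodide intensity, scored as % active cells against a rapamycin (7.5 nM) threshold. Cells: Tsc2-/-, p53-/- MEFs stably expressing WT Tsc2, compound-treated 24 hrs at 37 degree Celsius.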

Assay [14] is described as follows: Validation screen for small molecules that induce DNA re-replication in MCF 10A normal breast cells (AID 463097). Also: potency is read from the fitted curve at half-maximal effect; nearly all actives have a fitted effect of over 60% in size. Put shortly:
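250 MCF 10A cells/well; compound pin-transferred; 48 hr, 37 C, 5% CO2; Hoechst 40 min; imaged 405/500-530 nm. Hits = more high-intensity nuclei.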

In assay [15] the target is DNA polymerase III PolC-type (Bacillus subtilis (strain 168)) (UniProt P13267). Put plainly: qHTS Validation Assay for the Inhibitors of DNA Replication in Gram-Positive Bacteria (AID 485295).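 Also: reconstituted holoenzyme with PolC plus beta clamp SSB and primase; PicoGreen fluorescence of double-stranded DNA made on primed circular M13 template.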 In outline:
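PicoGreen fluorescence (ex 480–485/em 535–540 nm) reports dsDNA synthesized on ssM13Gori template with dNTPs/NTPs. Enzyme: holoenzyme rebuilt from purified PolC, beta subunit, SSB and primase. Compound preincubated before substrate addition; RT throughout.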

In assay [16] the target is Tumor susceptibility gene 101 protein (Homo sapiens) (UniProt Q99816). In words: qHTS Validation Assay for Iinhibitors of HIV-1 Budding by Blocking the Interaction of PTAP/TSG101 (AID 485342; calls by dose curve). Put shortly: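 FP read-out: FITC-PTAP peptide, 50 nM final, binding Tsg101 binding domain, 10 uM final; 20 min r.t.; 10 mM HEPES pH 7.5, 0.15 M NaCl, 0.01% Tween 20, 3 mM EDTA, 0.1 mM TCEP.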

The target in assay [17] is Beta-2 adrenergic receptor (Homo sapiens) (UniProt P07550). In words: qHTS validation assay of beta-arrestin-biased ligands of beta2-adrenergic receptor (AID 485366). Put shortly: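 Tango cells expressing recombinant beta2-AR and beta-arrestin with tTA-driven luciferase, in DMEM with 1% FBS. Compounds were titrated up to 46 microM for 18 hr at 37 degrees C. Luminescence was read 15 min after substrate; curves were fitted and class-assigned.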

The target of assay [18] is Thioredoxin reductase 1, cytoplasmic (Rattus norvegicus) (UniProt O89049). In words: qHTS Assay for Inhibitors of Mammalian Selenoprotein Thioredoxin Reductase 1 (TrxR1) (AID 488773).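 Also: drop in NADPH fluorescence over an 8 min run after selenite addition; nearly all actives have a fitted effect of over 40% in size.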 The settings on record: Potency: inhibition. In outline: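 Steps: enzyme (90 nM) plus NADPH (400 uM final), 5 min at ~22 deg C; compound added, 15 min; selenite (400 uM final) added; fluorescence followed for 8 min. Concentration-response curves derived from the normalized delta values.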

Assay [19] addresses M-phase phosphoprotein 8 (Homo sapiens) (UniProt Q99549). Put plainly: qHTS Validation Assay for Inhibitors for MPP8 Chromodomain Interactions with Methylated Histone Tails (AID 488949). Also: potency is read from the fitted curve at half-maximal effect; nearly all actives have a fitted effect of over 55% in size. Put shortly: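 AlphaScreen read-out: streptavidin donor and nickel chelate acceptor beads (final 10 ug/mL), 30 min in the dark at RT. Complex of 50 nM MPP8 and 50 nM b-H3(1-18)K9me3 peptide had been exposed to compounds for 30 min beforehand.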

Assay [20] deals with Chromobox protein homolog 1 (Homo sapiens) (UniProt P83916). Put plainly: qHTS Validation Assay for Inhibitors of HP1-beta Chromodomain Interactions with Methylated Histone Tails (AID 488953). Also: potency is read from the fitted curve at half-maximal effect; nearly all actives have a fitted effect of over 50% in size. Put shortly:
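HP1-beta (50 nM) preformed 30 min with biotinylated H3(1-18)K9me3 peptide (50 nM) in PBS pH 7.4, 0.01% Tween-20. Compounds added for 30 min at room temperature. Complex disruption read by AlphaScreen with streptavidin donor/nickel chelate acceptor beads (10 ug/mL each).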

In assay [21] the target is Methanococcus maripaludis chaperonin (MmCpn) (UniProt Q6LX38). Put plainly: High-Throughput Screening for Modulators of Cytosolic Chaperonin Activity: MmCpn Primary Screen (AID 488978). Put shortly: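 ADP formation read by HTRF Transcreener, 665/590 nm emission after 320 nm excitation. Enzyme: archaeal chaperonin at 50 nM final; substrate ATP 30 uM final; 10 min, 37C, after 5 min compound preincubation at RT.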
Methanococcus maripaludis chaperonin (MmCpn), sequence (Q6LX38 1-543): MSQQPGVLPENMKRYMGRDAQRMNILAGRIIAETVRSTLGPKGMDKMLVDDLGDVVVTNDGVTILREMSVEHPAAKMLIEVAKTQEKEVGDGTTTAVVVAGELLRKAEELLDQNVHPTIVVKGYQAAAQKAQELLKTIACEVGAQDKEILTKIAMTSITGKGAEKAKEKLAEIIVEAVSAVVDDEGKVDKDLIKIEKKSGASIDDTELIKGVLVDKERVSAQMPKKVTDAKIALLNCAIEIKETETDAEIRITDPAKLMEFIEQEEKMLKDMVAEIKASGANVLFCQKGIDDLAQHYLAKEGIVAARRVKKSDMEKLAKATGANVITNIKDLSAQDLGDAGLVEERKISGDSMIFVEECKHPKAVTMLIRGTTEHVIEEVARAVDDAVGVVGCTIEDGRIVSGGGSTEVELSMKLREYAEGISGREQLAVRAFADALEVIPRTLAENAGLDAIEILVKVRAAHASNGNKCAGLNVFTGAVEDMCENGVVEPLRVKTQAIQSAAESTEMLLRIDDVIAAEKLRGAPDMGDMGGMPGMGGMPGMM

M-phase phosphoprotein 8 (Homo sapiens), sequence (Q99549 whole entry, looked up): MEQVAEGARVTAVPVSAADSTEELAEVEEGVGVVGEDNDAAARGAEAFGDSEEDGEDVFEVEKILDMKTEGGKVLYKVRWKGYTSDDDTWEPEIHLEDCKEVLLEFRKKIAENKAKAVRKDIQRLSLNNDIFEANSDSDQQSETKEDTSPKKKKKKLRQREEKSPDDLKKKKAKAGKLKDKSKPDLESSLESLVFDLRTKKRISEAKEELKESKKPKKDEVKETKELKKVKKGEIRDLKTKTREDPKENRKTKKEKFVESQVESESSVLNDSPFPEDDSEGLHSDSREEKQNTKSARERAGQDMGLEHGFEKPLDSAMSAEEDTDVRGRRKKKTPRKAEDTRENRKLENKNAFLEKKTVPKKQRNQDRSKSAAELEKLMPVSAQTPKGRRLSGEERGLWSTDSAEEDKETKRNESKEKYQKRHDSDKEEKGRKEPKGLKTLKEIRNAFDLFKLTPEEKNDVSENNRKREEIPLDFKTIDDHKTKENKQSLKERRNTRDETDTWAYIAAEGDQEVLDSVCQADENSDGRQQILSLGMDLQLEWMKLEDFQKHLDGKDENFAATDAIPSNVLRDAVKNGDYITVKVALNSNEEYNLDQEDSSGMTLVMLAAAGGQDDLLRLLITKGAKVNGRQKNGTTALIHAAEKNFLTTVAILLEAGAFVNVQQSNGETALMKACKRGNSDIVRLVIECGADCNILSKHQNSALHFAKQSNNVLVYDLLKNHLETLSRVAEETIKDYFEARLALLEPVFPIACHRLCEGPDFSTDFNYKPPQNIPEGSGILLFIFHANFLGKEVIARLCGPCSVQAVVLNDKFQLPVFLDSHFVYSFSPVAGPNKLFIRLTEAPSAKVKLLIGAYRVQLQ
Thioredoxin reductase 1, cytoplasmic (Rattus norvegicus), sequence (O89049 whole entry, looked up): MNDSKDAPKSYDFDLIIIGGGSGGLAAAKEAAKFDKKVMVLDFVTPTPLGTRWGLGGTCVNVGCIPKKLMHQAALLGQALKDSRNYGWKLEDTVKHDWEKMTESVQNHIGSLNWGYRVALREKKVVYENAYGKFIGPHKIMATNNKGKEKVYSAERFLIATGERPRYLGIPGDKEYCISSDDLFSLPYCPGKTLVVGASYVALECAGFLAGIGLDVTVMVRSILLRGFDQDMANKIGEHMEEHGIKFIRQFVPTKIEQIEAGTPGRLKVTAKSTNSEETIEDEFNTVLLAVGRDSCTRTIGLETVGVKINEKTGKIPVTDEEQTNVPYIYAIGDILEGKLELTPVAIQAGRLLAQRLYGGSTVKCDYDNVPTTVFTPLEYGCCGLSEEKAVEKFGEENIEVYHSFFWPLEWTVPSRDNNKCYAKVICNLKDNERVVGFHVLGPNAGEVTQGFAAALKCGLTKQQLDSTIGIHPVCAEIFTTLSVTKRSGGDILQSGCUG
Chromobox protein homolog 1 (Homo sapiens), sequence (P83916 whole entry, looked up): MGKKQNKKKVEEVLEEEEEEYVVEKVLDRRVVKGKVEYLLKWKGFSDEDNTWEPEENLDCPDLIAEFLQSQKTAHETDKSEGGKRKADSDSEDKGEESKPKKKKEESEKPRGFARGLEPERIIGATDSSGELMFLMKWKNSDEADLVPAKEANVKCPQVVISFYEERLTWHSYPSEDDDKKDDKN
DNA polymerase III PolC-type (Bacillus subtilis (strain 168)), sequence (P13267 whole entry, looked up): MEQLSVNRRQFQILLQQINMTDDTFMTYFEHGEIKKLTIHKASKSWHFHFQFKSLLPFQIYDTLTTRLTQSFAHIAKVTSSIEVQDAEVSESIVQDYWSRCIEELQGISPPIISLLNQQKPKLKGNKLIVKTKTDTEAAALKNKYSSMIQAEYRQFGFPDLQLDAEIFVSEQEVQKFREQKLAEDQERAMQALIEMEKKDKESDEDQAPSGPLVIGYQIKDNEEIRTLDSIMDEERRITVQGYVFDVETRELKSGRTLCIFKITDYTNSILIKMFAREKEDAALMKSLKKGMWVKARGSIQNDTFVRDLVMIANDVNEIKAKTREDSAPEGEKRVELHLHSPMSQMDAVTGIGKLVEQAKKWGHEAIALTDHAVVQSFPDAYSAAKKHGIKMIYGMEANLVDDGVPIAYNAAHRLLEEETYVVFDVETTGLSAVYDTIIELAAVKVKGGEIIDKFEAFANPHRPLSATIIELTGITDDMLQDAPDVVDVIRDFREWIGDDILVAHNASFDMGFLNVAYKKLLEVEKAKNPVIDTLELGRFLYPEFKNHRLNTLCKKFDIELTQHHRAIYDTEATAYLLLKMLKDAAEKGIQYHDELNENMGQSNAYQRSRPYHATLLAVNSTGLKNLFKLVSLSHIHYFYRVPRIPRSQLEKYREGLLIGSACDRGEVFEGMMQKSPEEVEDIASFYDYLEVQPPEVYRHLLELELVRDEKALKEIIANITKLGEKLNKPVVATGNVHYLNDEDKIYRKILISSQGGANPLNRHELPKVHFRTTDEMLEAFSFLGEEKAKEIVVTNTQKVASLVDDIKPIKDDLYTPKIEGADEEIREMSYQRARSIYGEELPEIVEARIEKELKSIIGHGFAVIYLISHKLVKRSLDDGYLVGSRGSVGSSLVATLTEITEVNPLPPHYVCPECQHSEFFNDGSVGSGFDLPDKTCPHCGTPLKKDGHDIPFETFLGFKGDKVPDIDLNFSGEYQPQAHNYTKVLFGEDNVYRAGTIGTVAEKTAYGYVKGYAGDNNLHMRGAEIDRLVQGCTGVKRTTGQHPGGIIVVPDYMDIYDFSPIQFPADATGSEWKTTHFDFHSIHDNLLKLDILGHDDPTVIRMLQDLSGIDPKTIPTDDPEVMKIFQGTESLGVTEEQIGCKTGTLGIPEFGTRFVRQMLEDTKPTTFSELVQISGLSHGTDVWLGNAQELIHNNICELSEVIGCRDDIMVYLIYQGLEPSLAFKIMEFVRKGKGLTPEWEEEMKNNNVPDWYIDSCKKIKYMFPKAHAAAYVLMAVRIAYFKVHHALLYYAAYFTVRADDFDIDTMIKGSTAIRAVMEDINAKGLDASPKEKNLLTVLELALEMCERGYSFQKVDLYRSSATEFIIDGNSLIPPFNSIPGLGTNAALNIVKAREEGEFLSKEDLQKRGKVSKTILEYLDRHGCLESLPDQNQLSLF
Tumor susceptibility gene 101 protein (Homo sapiens), sequence (Q99816 whole entry, looked up, the tested form may be a part): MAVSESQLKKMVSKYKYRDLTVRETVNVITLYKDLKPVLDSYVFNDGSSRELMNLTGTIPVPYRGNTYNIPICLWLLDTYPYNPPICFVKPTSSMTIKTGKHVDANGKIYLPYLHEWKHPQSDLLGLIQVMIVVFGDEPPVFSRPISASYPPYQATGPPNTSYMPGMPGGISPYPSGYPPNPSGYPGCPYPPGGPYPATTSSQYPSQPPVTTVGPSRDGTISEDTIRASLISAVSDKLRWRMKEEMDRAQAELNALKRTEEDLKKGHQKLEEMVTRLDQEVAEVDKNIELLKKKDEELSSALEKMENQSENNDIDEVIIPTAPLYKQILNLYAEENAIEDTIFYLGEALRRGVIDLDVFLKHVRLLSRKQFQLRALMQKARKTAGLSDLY
ATP-dependent DNA helicase Q1 (Homo sapiens), sequence (P46063 whole entry, looked up): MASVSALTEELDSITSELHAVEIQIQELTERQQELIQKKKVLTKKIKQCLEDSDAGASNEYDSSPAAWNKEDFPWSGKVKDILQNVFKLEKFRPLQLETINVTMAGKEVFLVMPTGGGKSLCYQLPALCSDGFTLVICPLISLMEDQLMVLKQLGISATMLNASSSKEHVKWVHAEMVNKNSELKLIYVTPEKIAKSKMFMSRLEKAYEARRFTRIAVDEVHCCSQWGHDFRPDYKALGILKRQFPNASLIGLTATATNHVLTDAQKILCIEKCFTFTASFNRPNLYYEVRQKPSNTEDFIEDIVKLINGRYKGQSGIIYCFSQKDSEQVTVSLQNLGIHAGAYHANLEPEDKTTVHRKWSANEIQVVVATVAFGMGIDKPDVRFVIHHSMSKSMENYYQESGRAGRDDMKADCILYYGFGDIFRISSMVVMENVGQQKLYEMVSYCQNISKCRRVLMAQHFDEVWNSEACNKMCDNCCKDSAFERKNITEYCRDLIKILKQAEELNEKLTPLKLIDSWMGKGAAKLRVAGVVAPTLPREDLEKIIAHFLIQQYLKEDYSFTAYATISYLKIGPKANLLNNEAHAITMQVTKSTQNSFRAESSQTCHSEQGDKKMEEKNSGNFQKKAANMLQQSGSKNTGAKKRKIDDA
Beta-2 adrenergic receptor (Homo sapiens), sequence (P07550 whole entry, looked up): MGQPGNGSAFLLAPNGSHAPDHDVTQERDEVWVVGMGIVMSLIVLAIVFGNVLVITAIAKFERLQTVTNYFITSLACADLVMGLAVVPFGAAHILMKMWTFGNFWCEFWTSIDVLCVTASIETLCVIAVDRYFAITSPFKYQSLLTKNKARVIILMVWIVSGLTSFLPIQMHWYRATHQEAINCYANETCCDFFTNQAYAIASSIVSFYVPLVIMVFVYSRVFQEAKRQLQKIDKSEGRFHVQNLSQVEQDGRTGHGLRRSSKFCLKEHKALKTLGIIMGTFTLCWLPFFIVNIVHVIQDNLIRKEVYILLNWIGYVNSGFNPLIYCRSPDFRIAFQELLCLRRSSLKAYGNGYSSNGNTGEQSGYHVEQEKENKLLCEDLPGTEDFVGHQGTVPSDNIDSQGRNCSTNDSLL

In the case of `N#C/C(=C\c1ccc(O)c(O)c1)C(=O)Nc1ccccc1`, the Potency entry in assay [1], in assay [2], in assay [9], in assay [12], in assay [13] and in [15] was “inactive” throughout. In addition, the Potency entry in assay [18] is “inactive”. The Potency is 8.91 µM (active) in assay [3]; 14.1 µM (active) in assay [4]; 12.6 µM (active) in [5]; 10 µM (active) in assay [6]; 12.6 µM (active) in assay [7]; 7.94 µM (active) in assay [8]. The Potency in [14] was 12.6 µM (active); in assay [19], 12.6 µM (active) and 10.6 µM (active); in assay [20], 12.6 µM (active). Moreover, the outcome in assay [10], in assay [11], in [16], in assay [17] and in [21] was inactive.

For the origin of these results see PubChem BioAssay (NCATS).
